Assay results: PMC4336329 (PLoS ONE, 2015)
In all, about 310,000 compounds went through this assay and about 2,200 (0.71%) showed an effect of 50% or more. Effects have a minus sign here. The sample holds strong results, similar compounds and a random draw of the others, so the mix is not that of the screen.

What follows are compounds tested against human ether-à-go-go-related gene (hERG) potassium channel (human, UniProt Q12809) (assay: primary screen, population patch clamp on CHO cells stably expressing hERG; higher = less effect of the substance).
Sequence of human ether-à-go-go-related gene (hERG) potassium channel (Q12809 whole entry, looked up): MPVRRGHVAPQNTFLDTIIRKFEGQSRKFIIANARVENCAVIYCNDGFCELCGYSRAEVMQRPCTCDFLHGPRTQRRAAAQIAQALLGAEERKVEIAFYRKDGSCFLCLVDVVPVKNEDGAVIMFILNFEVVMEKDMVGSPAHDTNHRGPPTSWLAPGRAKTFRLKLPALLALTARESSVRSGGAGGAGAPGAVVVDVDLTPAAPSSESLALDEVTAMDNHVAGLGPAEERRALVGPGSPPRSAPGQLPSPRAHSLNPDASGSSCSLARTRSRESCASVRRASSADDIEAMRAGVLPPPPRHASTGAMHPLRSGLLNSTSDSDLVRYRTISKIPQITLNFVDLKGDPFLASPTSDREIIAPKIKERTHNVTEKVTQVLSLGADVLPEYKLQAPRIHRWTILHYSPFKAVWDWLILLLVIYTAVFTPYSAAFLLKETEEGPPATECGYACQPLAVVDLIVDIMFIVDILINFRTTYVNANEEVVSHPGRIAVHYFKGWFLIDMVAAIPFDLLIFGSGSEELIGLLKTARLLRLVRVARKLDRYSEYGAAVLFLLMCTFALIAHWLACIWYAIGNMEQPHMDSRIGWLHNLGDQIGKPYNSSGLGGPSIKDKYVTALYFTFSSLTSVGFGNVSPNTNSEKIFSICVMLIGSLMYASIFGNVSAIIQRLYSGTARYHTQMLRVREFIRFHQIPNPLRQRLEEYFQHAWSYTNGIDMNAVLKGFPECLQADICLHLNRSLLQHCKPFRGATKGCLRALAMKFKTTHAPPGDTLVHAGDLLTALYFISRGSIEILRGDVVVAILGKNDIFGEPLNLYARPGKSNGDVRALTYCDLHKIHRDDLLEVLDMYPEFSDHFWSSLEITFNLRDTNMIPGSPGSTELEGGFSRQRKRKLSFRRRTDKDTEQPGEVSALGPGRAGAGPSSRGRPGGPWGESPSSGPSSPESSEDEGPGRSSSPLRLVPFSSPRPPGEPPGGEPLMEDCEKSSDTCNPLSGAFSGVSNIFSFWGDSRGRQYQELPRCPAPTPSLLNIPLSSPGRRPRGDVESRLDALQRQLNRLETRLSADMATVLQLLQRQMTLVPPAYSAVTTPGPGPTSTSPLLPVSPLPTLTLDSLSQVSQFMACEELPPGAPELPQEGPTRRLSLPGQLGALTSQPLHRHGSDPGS

| Compound | hERG current change (%, negative = inhibition) at 1uM |
| --- | --- |
| COc1ccc(C(CNC(=O)COc2ccccc2)N2CCCCC2)cc1 (centres unmarked) | -4.21% |
| CC1CCN(CCCNC(=O)CCc2nnc3n(CCc4ccccc4)c(=O)c4ccccc4n23)CC1 | -52.4% |
| O=C(COC(=O)/C=C/c1ccccc1F)Nc1nnc(-c2ccccc2)o1 | 7.16% |
| CCOC(=O)c1c(N)sc2c1CCCC2 | 15.1% |
| CCN(CC(=O)Nc1ccc(NC(C)=O)cc1)C(=O)COc1ccc(C(=O)c2ccccc2)cc1 | 10.3% |
| OCCCn1c(C2CCCN2c2nc(-c3ccc(F)cc3)cs2)nc2cc(C(F)(F)F)ccc21 (centres unmarked) | 2.52% |
| CCOCCn1c(=O)c2c(nc3n2CC(C)CN3Cc2ccccc2)n(C)c1=O (centres unmarked) | -14.4% |
| CC(=O)Nc1ccc(S(=O)(=O)Nc2ccc(S(=O)(=O)Nc3ncccn3)cc2)cc1 | 8.81% |
| CCc1ccccc1NC(=O)/C(=C/c1ccccc1)c1ccccc1 | -4.2% |
| COc1ccc(N2CCN(CC(O)c3c[nH]c4ccc(OC)cc34)CC2C)cc1 (centres unmarked) | -50.6% |
| Cc1cccc(NC(=O)CN2CCN(C(=O)C3CCN(C(=O)/C=C/c4ccccc4)CC3)CC2)c1C | -56.6% |
| Cc1cccc(N(CC(O)CN2CCOCC2)S(=O)(=O)c2ccccc2)c1 (centres unmarked) | 11.2% |
| Cc1ccc(Cc2cc(C)n[nH]c2=O)cc1 | 27.1% |
| COc1ccc(CCNCc2cc3ccc(C)cc3[nH]c2=O)cc1OC | -53.5% |
| COc1ccc(C(=O)C2CCCN(Cc3nc4ccccc4nc3C)C2)cc1OC (centres unmarked) | -83.3% |
| Cc1ccc(NC(=O)COc2ccc3oc4c(c3c2)CCCC4)nc1 | 2.88% |
| C=CCN(c1ccccc1)S(=O)(=O)c1cccc(C(=O)NCC(c2ccccc2OC)N2CCCC2)c1 (centres unmarked) | -12.9% |
| O=C(Cn1cccc1C(=O)c1ccccc1)NCCCN1CCc2ccccc2C1 | -41.7% |
| COc1cccc(OC)c1OCCCCN1CCCC1 | 4.67% |
| CCCCCn1c(=O)c(C(=O)NCc2ccncc2)c(O)c2ccccc21 | 2.72% |
| Cc1nn(C)c(=O)c(N)c1-c1cc(-c2ccc(Cl)c(Cl)c2)n[nH]1 | 12.9% |
| Cc1ccc(NC(=O)c2ccc3ccccc3n2)cc1S(=O)(=O)N1CCOCC1 | 14% |

| Compound | hERG current change (%, negative = inhibition) at 1uM |
| --- | --- |
| CCOC(=O)C1CCN(C/C=C/c2ccccc2)CC1 | 4.64% |
| COc1ccc(NC(=O)CSc2nnc(Cn3cnc([N+](=O)[O-])n3)n2C)cc1 | 12.5% |
| Cc1ccc(CNS(=O)(=O)c2ccc3c(c2)N(C)CCO3)cc1 | 17.8% |
| COc1ccc(CN2C3CCCC2CC(NC(=O)Nc2cccc(C)c2)C3)cc1 (centres unmarked) | -71.5% |
| O=C(CSc1ccc2nnc(-c3cccnc3)n2n1)NCc1ccc2c(c1)OCO2 | 4.47% |
| CCOC(=O)CNc1c(-c2ccccc2)nc2ccc(Cl)cn12 | -27.6% |
| CC1CCCCC12NC(=O)N(CC(=O)Nc1ccc(N3CCOCC3)cc1)C2=O (centres unmarked) | 4.35% |
| COCCCn1c(C(=O)NCCN2CCOCC2)cc2c(=O)n3cccc(C)c3nc21 | 6.14% |
| COc1ccc(NC(=O)CN2CC(c3ccccc3)CC2=O)cc1OC (centres unmarked) | 12.3% |
| Cc1ccc(C(=O)c2c3ccc(C(F)(F)F)cc3[n+]([O-])n2CCCC(N)=O)cc1 | -39% |
| COc1ccc(NC(=S)N(CCCN2CCCC2)Cc2cccs2)cc1 | -7.06% |
| Cc1ccc(NC(=O)c2nn(C34CC5CC(CC(C5)C3)C4)cc2[N+](=O)[O-])cc1 | -2.47% |
| CCCCn1c(O)c(C(CC)=Nc2ccc(OC)cc2OC)c(=O)[nH]c1=O | 4.73% |
| O=c1cc(O)c2c(=O)n(C3CCCCC3)c3ccccc3c2o1 | 10.4% |
| O=C1CC(N2CCN(C3CCc4ccccc4C3)CC2)C(=O)N1c1ccccc1 (centres unmarked) | -42.7% |
| COc1ccccc1/C=C/CN1CCC(n2nccc2NC(=O)C2CC2)CC1 | -37.8% |
| CC1(C)Cc2c(cnn2-c2cccc(F)c2)C(NC(=O)c2csnn2)C1 (centres unmarked) | -85% |
| COCCCn1c(Cc2csc(Nc3cccc(Cl)c3)n2)nnc1SCC(=O)OC1CCCCC1 | -0.506% |
| O=C(c1cc([N+](=O)[O-])ccc1Cl)N1CCN(c2ccc(F)cc2)CC1 | 0.85% |
| COc1ccc(OC)c(NC(=O)CSc2nc(=O)n(Cc3ccccn3)c3c2CCC3)c1 | -2.43% |
| O=c1[nH]c2ccccc2cc1CN(Cc1cccnc1)S(=O)(=O)c1ccc([N+](=O)[O-])cc1 | -5.07% |
| CNC(=O)c1ccc(NC(=O)c2cc(S(=O)(=O)N3CCOCC3)ccc2N2CCCC2)cc1 | 13.5% |

| Compound | hERG current change (%, negative = inhibition) at 1uM |
| --- | --- |
| CCCOc1cccc(C(=O)N(Cc2ccco2)C2CCS(=O)(=O)C2)c1 (centres unmarked) | 3.56% |
| Cc1oc(-c2ccc(Cl)cc2)nc1CN1CCCC(C(=O)NCc2cccnc2)C1 (centres unmarked) | -43.6% |
| O=C(C1CCCN1S(=O)(=O)c1cccc2nsnc12)N1CCN(c2ccc(F)cc2)CC1 (centres unmarked) | -54.1% |
| CCOC(=O)C1CCN(Cc2cn[nH]c2-c2ccc(C)cc2)CC1 | -23.6% |
| CCN(C(=O)CSc1nc(-c2cccs2)nc2ccccc12)C1CCS(=O)(=O)C1 (centres unmarked) | -78.4% |
| COc1ccc(/C=C(/NC(=O)c2ccccc2)C(=O)NCc2ccncc2)cc1 | -12.6% |
| COc1ccc(CCNc2c3ccccc3nc3ccccc23)cc1OC.Cl | -59.8% |
| Cc1csc(NC(=O)CSc2nnc(C)n2Cc2ccco2)n1 | 7.95% |
| CCOC(=O)C1(CCOc2ccccc2)CCN(Cc2cccc(F)c2)CC1 | -7.5% |
| CCOC(=O)c1ccc(NC(=S)N(CCN2CCCCCC2)Cc2cccs2)cc1 | 8.82% |
| CCOc1cc(N2CCOCC2)c(OCC)cc1NC(=O)Cn1nc(C)c([N+](=O)[O-])c1C | 6.15% |
| CC(C(=O)N1CCN(c2ccccc2)CC1)c1ccc([N+](=O)[O-])cc1 (centres unmarked) | -12.2% |
| CCCCN(CC)CCCNC(=O)c1cn(CC)c2ccc(S(=O)(=O)N3CCc4ccccc4C3)cc2c1=O | -71.9% |
| COc1ccc(CCNC(=O)CSc2nc3c(c(=O)n(C)c(=O)n3C)n2C(C)C)cc1OC | -14.5% |
| CCN(CC(=O)NCc1ccc(F)cc1)S(=O)(=O)c1ccc(C)cc1 | -13.7% |
| COc1ccc(Br)c(C(=O)OCC(=O)NC2CCCCCC2)c1 | -1.39% |
| Cc1cccn2c(=O)c3cc(C(=O)NC4CCCC4)c(=N)n(CCc4ccccc4)c3nc12 | -33.8% |
| Cc1sc2ncnc(NCC3(N4CCOCC4)CCCCC3)c2c1C | -23% |
| Cl.O=C(NCCN1CCOCC1)c1ccc(Cl)c(S(=O)(=O)N2CCCCCC2)c1 | -10.3% |
| COc1cccc(C2c3[nH]c4ccccc4c3C[C@H]3C(=O)N(C)CC(=O)N23)c1 (some centres unmarked) | -1.14% |
| CCOc1ccccc1NC(=S)N(CCCN1CCOCC1)Cc1cn(C)c2ccccc12 | 5.62% |
| O=C(Oc1ccc(OC(=O)c2ccncc2)cc1)c1ccncc1 | 0.316% |

| Compound | hERG current change (%, negative = inhibition) at 1uM |
| --- | --- |
| COc1ccccc1C(=O)C1CCCN(C(=O)C2CCCC2)C1 (centres unmarked) | 8.68% |
| CCCOc1ccc(/C=c2\sc3nc(-c4ccco4)nn3c2=O)cc1OCC | 5.32% |
| Cc1ccc(Cn2cnc3ccccc32)cc1 | 13% |
| C=CCn1c(SCC(=O)Nc2ccc3c(c2)CCC3)nnc1-c1cccs1 | -83.5% |
| c1cnc2ccc(C(c3nnnn3C3CCCCC3)N3CCN(C4CCCCC4)CC3)cc2c1 (centres unmarked) | -87% |
| Cc1ccc(C)c2c(N)c3c(nc12)CCCCC3.O=C(O)c1cncc(Br)c1 | -51.9% |
| O=C(CSc1ccccc1)Nc1nnc(COc2ccc(Cl)cc2)s1 | 3.34% |
| CN(C)CCCn1c(SCC(=O)N2CC(=O)Nc3ccccc32)nc2ccccc2c1=O | 9.8% |
| O=C(Nc1ccnn1C1CCN(Cc2cccc(O)c2)CC1)C1CCCC1 | -14.2% |
| Brc1ccc(CN2C3=NCCCN3c3ccccc32)cc1.Cl | -55.6% |
| CCCN1C2=NCCCN2c2ccccc21.Cl | 7.07% |
| CC(NC(=O)C1CCC1)c1ccc2c(c1)OCO2 (centres unmarked) | -3.43% |
| Cc1ccc(C(=O)N2NC(c3ccc(F)cc3)C3C(=O)N(c4ccc(C)c(C)c4)C(=O)C32)cc1 (centres unmarked) | 10.6% |
| Cl.OC(COCC1COc2ccccc2O1)CN1CCN(c2ccccc2)CC1 (centres unmarked) | -24.7% |
| Cc1coc2cc3oc(=O)c(CC(=O)N4C[C@H]5C[C@@H](C4)c4cccc(=O)n4C5)c(C)c3cc12 | 4% |
| COc1ccc(CCNC(=O)C2CCN(Cc3nc(-c4ccccc4F)oc3C)CC2)cc1OC | -17.3% |
| COc1ccc(CN2C3CCCC2CC(NC(=O)Nc2ccccc2C)C3)cc1 (centres unmarked) | -36.5% |
| COc1ccc(C(=O)Nc2c(C)ccc3nsnc23)cc1[N+](=O)[O-] | 3.23% |
| COc1ccc(Nc2nc(N)nc(CN3CCC(Cc4ccccc4)CC3)n2)cc1 | -81% |
| CC(C)CCN1CCN(Cc2cccn2-c2ccccn2)CC1CCO (centres unmarked) | -36.6% |
